Assay outcomes from PubChem.
This is a sample that favours compounds with a hit; in the whole collection about 19% have one here.
DT40 TDP1 CPT: qHTS for Inhibitors of human tyrosyl-DNA phosphodiesterase 1 (TDP1): qHTS in cells in presence of CPT. chicken DT40 Tdp1-/-;hTDP1 cells + 20 nM CPT, ATP luminescence, 48 h. Potency, µM (highest dose often 46.2 µM), for inactives: top-dose activity change, negative = growth inhibition, most hits filed as inhibitors. hit rate 12% among 420,000; also: potency is read from the fitted curve at half-maximal effect; % is scaled to controls: 0 for no effect and ±100 for the full control effect; nearly all actives have a fitted effect of over 55% in size
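Chicken DT40 Tdp1-/- cells stably complemented with human TDP1 were seeded at 400 cells/well in medium containing 20 nM camptothecin, exposed to pin-transferred compounds, and grown at 37 °C for at least 48 hr. Viability was read as ATP luminescence.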
TDP1 inh: qHTS Assay for Inhibitors of Tyrosyl-DNA Phosphodiesterase (TDP1). Tyrosyl-DNA phosphodiesterase 1 (Homo sapiens), Q9NUW8. recombinant TDP1, AlphaScreen DNA substrate cleavage. Potency, µM (highest dose often 130 µM), for inactives: at the top dose activity change, negative = inhibition, actives largely listed as inhibitors. hit rate 0.28% among 350,000; also: potency is read from the fitted curve at half-maximal effect; % is scaled to controls: 0 for no effect and ±100 for the full control effect; nearly all actives have a fitted effect of over 40% in size
Target sequence (Q9NUW8 whole entry, looked up): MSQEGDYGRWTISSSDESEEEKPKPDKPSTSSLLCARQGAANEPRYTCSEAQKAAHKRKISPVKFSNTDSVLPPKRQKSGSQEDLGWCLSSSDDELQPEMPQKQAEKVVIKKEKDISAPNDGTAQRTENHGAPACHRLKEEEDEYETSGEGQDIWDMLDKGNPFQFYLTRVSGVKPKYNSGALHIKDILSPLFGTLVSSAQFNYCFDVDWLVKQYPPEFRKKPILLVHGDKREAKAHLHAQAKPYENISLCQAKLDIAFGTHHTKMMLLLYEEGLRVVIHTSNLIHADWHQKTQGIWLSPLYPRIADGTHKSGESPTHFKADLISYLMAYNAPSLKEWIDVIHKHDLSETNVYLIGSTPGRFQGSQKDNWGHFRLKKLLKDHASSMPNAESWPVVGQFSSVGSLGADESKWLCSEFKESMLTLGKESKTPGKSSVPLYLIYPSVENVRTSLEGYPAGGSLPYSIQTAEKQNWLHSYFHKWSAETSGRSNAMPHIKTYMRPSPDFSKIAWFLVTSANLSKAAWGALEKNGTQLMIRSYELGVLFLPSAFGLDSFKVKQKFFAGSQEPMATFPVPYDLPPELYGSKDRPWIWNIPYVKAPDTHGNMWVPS
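Steps: enzyme plus compound, 15 min RT; add biotin/phosphotyrosine-FITC oligonucleotide (15 nM final), react 5 min; add donor/acceptor beads (10 ug/ml final), 10 min; read AlphaScreen. Tdp1 at 1 nM final.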
IL-1B inflam inh: qHTS for Inhibitors of Inflammasome Signaling: IL-1-beta AlphaLISA Primary Screen; THP-1 LPS/ATP IL-1B secretion, AlphaLISA, 16 h; active compounds read low; activity change, % at 57.5 µM; hit rate 4.7% among 360,000; AID 743279, 2014; in the data active = activity change below about -50%; inconclusive = mostly about -30% to -49%; also: % is scaled to controls: 0 for no effect and ±100 for the full control effect
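Secreted IL-1B measured by AlphaLISA bead assay after 16 h compound exposure of THP-1 cells; compounds (final up to 57.5 uM) added 1 h before LPS (250 ng/mL) and ATP (1.25 mM) stimulation; lower signal means less secretion.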
TGFb inhibitor: qHTS for Inhibitors of TGF-b. HepG2 CAGA-GFP TGF-b/SMAD3 reporter, GFP fluorescence, 18 h; TGF-beta stimulated, 500 pg/mL final. hit rate 1.2% among 410,000. Potency, µM (doses to about 46.1 µM), inactives show at the top dose activity, negative = inhibition, usual class: inhibitors; also: potency is read from the fitted curve at half-maximal effect; % is scaled to controls: 0 for no effect and ±100 for the full control effect; nearly all actives have a fitted effect of over 65% in size
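Inhibition was scored as loss of TGF-beta-induced (500 pg/mL final, 18 hours, 37 degrees C) GFP in HEPG2 cells carrying a CAGA-GFP reporter, in DMEM with 1% FBS. Well GFP was summed per cell; Activity was normalised to unstimulated and stimulated DMSO wells, then concentration-response fitting.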
HepG2 viability: qHTS for Inhibitors of TGF-b: Cytotox Counterscreen; hit rate 0.76% among 410,000; Potency, µM (series often up to 46.1 µM), for the others: at the highest dose activity change, negative = cytotoxicity, usual class: cytotoxic; HepG2 CAGA-GFP viability, ATP luminescence, 18 h; also: potency is read from the fitted curve at half-maximal effect
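CellTiter-Glo luminescence gave cytotoxicity after 18 hours at 37 degrees C. The cells were HepG2 CAGA-GFP in 1% FBS DMEM, stimulated with 500 pg/mL TGF-beta after compound addition. %Activity was normalised to no-cell wells (complete cell-killing) and DMSO (no toxicity), and curves were fitted and classified.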
TDP1 cell noCPT: qHTS for Inhibitors of human tyrosyl-DNA phosphodiesterase 1 (TDP1): qHTS in cells in absence of CPT; DT40 Tdp1-/- hTDP1 cells, no CPT, ATP luminescence, 48 h; Potency, µM (top dose mostly 46.2 µM), without a hit: at the highest dose activity change, negative = growth inhibition, usual class: inhibitors; hit rate 15% among 420,000; AID 686978, 2013; also: potency is read from the fitted curve at half-maximal effect; % is scaled to controls: 0 for no effect and ±100 for the full control effect; nearly all actives have a fitted effect of over 55% in size
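Chicken DT40 Tdp1-/- cells complemented with human TDP1, screened without camptothecin (DMSO vehicle only), 400 cells/well. Compounds pin-transferred, cells incubated at 37 °C for at least 48 hr. Growth read as ATP-dependent luminescence (CellTiter-Glo, 30 min at RT).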
An asterisk follows results filed as active; ? = inconclusive; . = no result given; ! = not confirmed by another sample; [ ] = another dose, or the depositor's remark. Unless noted, calls follow the shape of the dose curve; as a rule, active = well fitted curve in the direction sought with a large enough effect; inconclusive = small, poorly fitted or top-dose-only effect, or another doubt; inactive = no such curve, though single readings can be large; an effect the other way counts as inactive or inconclusive.

SMILES	DT40 TDP1 CPT	TDP1 inh	IL-1B inflam inh	TGFb inhibitor	HepG2 viability	TDP1 cell noCPT
CCOc1ccc(N/C(N)=N/c2nc(CSc3nnnn3-c3ccccc3)cc(=O)[nH]2)cc1	16µM*	1%	0	-4%	-2%	?
COc1ccc(/C=C/c2nc(C#N)c(N3CCCCC3)o2)cc1OC	23µM*	12%	.	-1%	-26%	16µM*
O=C(c1ccc(Nc2nc3ccccc3n3nnnc23)cc1)N1CCN(c2ccc(F)cc2)CC1	10µM*	2%	.	-27%	0%	9.2µM*
Cc1ccc(C2=NC(=O)/C(=C/c3cc(O)c(O)c(Br)c3)S2)cc1	18µM*	4%	33	6%	-23%	16µM*
Cc1ccc(NC(=S)C2=C(O)c3sccc3N(C)S2(=O)=O)cc1	?	-1%	13	-2%	5%	?
CCN(CC)c1ccc(-c2nnc(SCC(=O)Nc3ccccc3C#N)n2-c2ccccc2)cc1	18µM*	0%	-4	-9%	-11%	18µM*
O=C(Cc1cccc2c(=O)cc(-c3ccccc3)oc12)OCCN1CCOCC1	-5%	.	-15	-3%	2%	-10%
COc1ccc(NC(=O)CN2C(=O)NC3(CCCCCCC3)C2=O)cc1	-15%	1%	-11	-12%	-9%	-27%
Cc1ccccc1-c1ccc(CN2C(C(C)C)C(=O)N(Cc3cn(CCC4OCCO4)nn3)CCS2(=O)=O)cc1 (centres undefined)	?	.	-57*	?	0%	18µM*
COc1ccccc1OCCC(=O)OCC(=O)NCc1ccc(F)cc1	-3%	-1%	-15	0%	-43%	-14%
Cc1cccc(N2CCN(C(=O)Cn3cnc4c3c(=O)n(C)c(=O)n4C)CC2)c1C	23µM*	-2%[56.1 µM]	34	-3%	0%	18µM*
C#CCOCCOCCOCCNc1nc(N2CCN(C(=O)[C@H](CCC(=O)O)n3cc(C(N)Cc4ccc(O)cc4)nn3)CC2)nc(N2CCN(C(=O)[C@H](CCC(=O)O)n3cc(C(N)Cc4ccc(O)cc4)nn3)CC2)n1 (some centres undefined)	-12%	4%	2	3%	1%	-13%
COc1ccc(OC)c(NC(=O)N2CCN(S(=O)(=O)c3ccc4c(ccn4C)c3)CC2)c1	.	5%	.	-6%	-3%	.
Cc1ccc(N)cc1O	7.7µM*!	-4%	55	?	-38%	6.9µM*!
O=C(/C=C(\c1ccc(Cl)cc1)n1cncn1)c1ccc(Cl)cc1	?	-7%	-57*	23%	-17%	16µM*
CN1c2ccccc2C2(C)CCCC3=Cc4cccc([N+](=O)[O-])c4OC312 (centres undefined)	?	5%	-2	-27%	-38%	16µM*
Cc1cc(-c2nc3ncccc3o2)ccc1NC(=O)c1ccc([N+](=O)[O-])o1	-4%	.	-1	9%	6%	2%
CCCc1cc(=O)oc2cc(OCc3cc(OC)c(OC)c(OC)c3)c(Cl)cc12	?	2%	9	-2%	2%	?
O=C(C(=O)N1CCC(Cc2ccccc2)CC1)c1ccccc1	?	.	11	.	.	16µM*
C[C@](N)(Cc1ccc(O)cc1)C(=O)O	3%	2%	.	.	.	-10%
Cc1ccc(O)c(NC(=O)c2cc(-c3cccs3)on2)c1	3%	10%	-67*	6%	1%	-25%
Cc1ccc(-c2cn3nc(-c4ccccc4)c(-c4ccccc4)nc3n2)cc1	?	.	-74*	23%	-24%	?
Nc1nc2ncn(COCCO)c2c(=O)[nH]1	18%	.	.	-1%	5%	-4%
CCCCn1c(N)c(N(CC(C)C)C(=O)CSc2n[nH]c(-c3ccc(C)cc3)n2)c(=O)[nH]c1=O	-21%	-8%	-1	-8%	-33%	-8%
O=C(O)P(=O)(O)O	5%	-3%[56.1 µM]	.	.	.	-1%
SMILES	DT40 TDP1 CPT	TDP1 inh	IL-1B inflam inh	TGFb inhibitor	HepG2 viability	TDP1 cell noCPT
CCCn1c(CCC(=O)Nc2cc(Cl)c(OC)cc2OC)nc2cccnc21	?	4%	.	-5%	-6%	16µM*
CC(=O)Nc1ccc(NS(=O)(=O)c2ccc3c(c2)oc(=O)n3C)cc1	0%	.	-2	-1%	-15%	-1%
COC(Cn1c2c(c3cc(C)ccc31)CCCC2NCc1ccccc1)OC (centres undefined)	?	.	12	-21%	-33%	15µM*
O=C(Nc1ccc(O)c(-c2nc3ccccc3s2)c1)c1cccs1	-6%	6%	25	?	-21%	-21%
COc1ccc(S(=O)(=O)N2CCCN(S(=O)(=O)c3ccc(OC)cc3C)CC2)c(C)c1	23µM*	3%	-21	?	-20%	?
Cc1ccc(C)c(NC(=O)CN2C(=O)CCc3cc(S(=O)(=O)N4CCCCC4)ccc32)c1	?	-1%	.	-3%	-28%	?
CC(C)(C)OC(=O)NCC(=O)NNC(=O)C(C(=O)OCc1ccccc1)c1ccccc1 (centres undefined)	.	0%	.	2%	-2%	.
COc1ccc(C(CNC(=O)c2cc(S(=O)(=O)Nc3cccc(C)c3)ccc2C)N2CCOCC2)cc1 (centres undefined)	?	.	?	2%	-1%	?
COc1cc(CNCCN2CCOCC2)ccc1OCc1cccc(Cl)c1	?	3%	?	67%	-23%	16µM*
C(=N\Nc1nc2ccccc2[nH]1)/c1ccc2ncccc2c1	?	5%	0	?	-74%	0.82µM*
CC1CCC(C(C)C)C(OCC(O)CN2CCOCC2)C1 (centres undefined)	-4%	4%	0	?	-8%	-44%
CCCCn1nnnc1C(c1ccccc1)N1CCN(c2ccc(C(F)(F)F)cn2)CC1 (centres undefined)	?	.	?	.	.	18µM*
CCc1nnc(SCc2nc(-c3ccc(OC)c(OC)c3)oc2C)c2cc3sc(C)cc3n12	?	-3%	.	-29%	-9%	?
COc1ccc2ccccc2c1CNCCN1CCOCC1	-21%	7%	4	-5%	-1%	-2%
